Among the data in PubChem BioAssay (NCI) are growth values, retold here.

About 83,000 compounds went through this panel and 20% of them were active in at least one assay; those are over-represented in the sample as a whole.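 96-well plates, one dose, 48 hours. Percent growth reported; active if below 10.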 Values without a mark were called inactive. The source made the active and inactive calls.

Among the test systems are NCI-H23 lung; NCI-H226 lung; NCI-H322M lung; HOP-62 NSCLC; NCI-H460 lung; HOP-92 NSCLC; NCI-H522 lung; A549/ATCC NSCLC; 786-0 renal; COLO 205 colon; DU-145 prostate; K-562 leukemia; MALME-3M melanoma; MDA-MB-231 breast; RXF 393 renal; SF-268 CNS; SF-295 CNS; SF-539 CNS; UACC-257 melanoma; M14 melanoma.
What all share (assay): NCI-60 one-dose screen, 48 h (100 = growth as untreated, 0 = no growth, -100 = all killed)
Settings in all cases: 10 µM unless noted

In the case of `Cc1ccc(NC(=O)[C@]23CCC(C)(C)CC2C2=CCC4[C@@]5(C)C[C@@H](O)[C@H](O)[C@@](C)(CO)C5CC[C@@]4(C)[C@]2(C)CC3)cc1` (stereo not given in full), the growth with NCI-H23 lung was 29.5%; in the experiment on NCI-H226 lung, 9.45% (active); in the experiment on NCI-H322M lung, 69.3%; in the experiment with HOP-62 NSCLC, 47.2%; with NCI-H460 lung, 3.15% (active); in the experiment on HOP-92 NSCLC, -19.6% (active). In addition, the growth is 12.3% with NCI-H522 lung; 20.5% in the experiment on A549/ATCC NSCLC; 17.1% in the experiment on 786-0 renal; -65.9% (active) in the experiment with COLO 205 colon; 45.6% in the experiment on DU-145 prostate; 11.6% in the experiment on K-562 leukemia. Besides, the growth in the experiment with MALME-3M melanoma is 49.5%; in the experiment on MDA-MB-231 breast, -8.63% (active); in the experiment on RXF 393 renal it was -38.6% (active); with SF-268 CNS, 48.5%; in the experiment with SF-295 CNS, 21.8%; in the experiment with SF-539 CNS it was 28.1%. For the same compound, the growth in the experiment with UACC-257 melanoma was 39.8%; in the experiment with M14 melanoma, 38.3%.
For the compound `C=C1CCC2C3(C)COC(c4ccc(F)cc4)OC3CCC2(C)C1C/C=C1/C(=O)OCC1O` (stereo not given), the growth in the experiment on NCI-H23 lung was -40.3% (active); in the experiment with NCI-H226 lung it was -8.14% (active); with NCI-H322M lung, 27%; with HOP-62 NSCLC it was -3.79% (active); with NCI-H460 lung it was -39% (active); with HOP-92 NSCLC it was -43.7% (active). Moreover, the growth was -80.7% (active) in the experiment on NCI-H522 lung; 9.65% (active) in the experiment with A549/ATCC NSCLC; -89.2% (active) with 786-0 renal; -50.6% (active) in the experiment with COLO 205 colon; -41.4% (active) with DU-145 prostate; 11.9% with K-562 leukemia. Moreover, the growth is -71.9% (active) in the experiment on MALME-3M melanoma; -45.2% (active) with MDA-MB-231 breast; -69.7% (active) with RXF 393 renal; 39.7% in the experiment on SF-268 CNS; -8.06% (active) with SF-295 CNS; -85.5% (active) with SF-539 CNS. The growth in the experiment on UACC-257 melanoma is -62.6% (active); in the experiment with M14 melanoma it was -68.1% (active).
Turning to `Cc1cc2c(cc1Cl)C(=O)/C(=C/c1ccc(F)cc1)O2`, the growth was 85.8% in the experiment with NCI-H23 lung; 84.3% with NCI-H226 lung; 99.6% in the experiment with NCI-H322M lung; 93.7% with HOP-62 NSCLC; 105% in the experiment with NCI-H460 lung; 93.4% with HOP-92 NSCLC. For the same compound, the growth in the experiment with NCI-H522 lung is 65.8%; in the experiment with A549/ATCC NSCLC, 103%; in the experiment with 786-0 renal it was 89.8%; in the experiment with COLO 205 colon it was 119%; in the experiment with DU-145 prostate it was 118%; in the experiment with K-562 leukemia it was 77.6%. Also, the growth with MALME-3M melanoma was 100%; with MDA-MB-231 breast it was 90.1%; in the experiment with RXF 393 renal it was 95.7%; in the experiment with SF-268 CNS, 117%; in the experiment with SF-295 CNS, 98.9%; in the experiment on SF-539 CNS, 85.9%. For the same compound, the values for the growth in the experiment with UACC-257 melanoma and in the experiment with M14 melanoma were 106% and 96.8%, respectively.
With `Cc1ccccc1[C@H]1C(C(=O)c2ccc(Cl)cc2)C2(N[C@@H]1c1ccccc1)C(=O)Nc1ccc(Cl)cc12` (stereo not given in full), the growth was -56.2% (active) with NCI-H23 lung; -60.2% (active) with NCI-H226 lung; 22.1% with NCI-H322M lung; -63.7% (active) with HOP-62 NSCLC; 1.55% (active) in the experiment with NCI-H460 lung; -44.4% (active) in the experiment with HOP-92 NSCLC. In addition, the growth was -48.6% (active) in the experiment on NCI-H522 lung; -29.2% (active) with A549/ATCC NSCLC; -39.3% (active) in the experiment on 786-0 renal; -75.7% (active) in the experiment with COLO 205 colon; 5.12% (active) in the experiment on DU-145 prostate; -2.2% (active) in the experiment with K-562 leukemia. The growth is -33.3% (active) with MALME-3M melanoma; -72.2% (active) in the experiment on MDA-MB-231 breast; -67.7% (active) with RXF 393 renal; 29.3% with SF-268 CNS; -22.5% (active) in the experiment with SF-295 CNS; -58.1% (active) in the experiment on SF-539 CNS. Also, the growth with UACC-257 melanoma is 4.82% (active); in the experiment on M14 melanoma, -78.4% (active).
With `O=C(COc1ccc(NC(=O)Nc2ccc(Cl)c(Cl)c2)cc1)N=Nc1c(O)[nH]c2ccc(Cl)cc12`, the growth in the experiment on NCI-H23 lung was -19.5% (active); in the experiment on NCI-H226 lung, -42.8% (active); in the experiment on NCI-H322M lung, -5.99% (active); in the experiment on HOP-62 NSCLC, -61.3% (active); in the experiment on NCI-H460 lung, 14.1%; with HOP-92 NSCLC, -30.5% (active). Also, the growth with NCI-H522 lung was -55.8% (active); in the experiment on A549/ATCC NSCLC it was -39.1% (active); with 786-0 renal, -52.5% (active); in the experiment on COLO 205 colon it was -54.4% (active); in the experiment with DU-145 prostate it was -31.3% (active); in the experiment with K-562 leukemia, 4.71% (active). The growth in the experiment on MALME-3M melanoma is -76.6% (active); in the experiment with MDA-MB-231 breast, -66.5% (active); in the experiment with RXF 393 renal, -53% (active); in the experiment on SF-268 CNS, -12.3% (active); with SF-295 CNS it was -61% (active); in the experiment on SF-539 CNS, -90.2% (active). For the same compound, the growth with UACC-257 melanoma is -72.2% (active); in the experiment with M14 melanoma, -71.2% (active).
Regarding `O=C(COc1ccc(NC(=O)Nc2ccc(Cl)c(Cl)c2)cc1)N=Nc1c(O)[nH]c2ccc(Br)cc12`, the growth in the experiment on NCI-H23 lung is -10.7% (active); with NCI-H226 lung, -58.1% (active); in the experiment with NCI-H322M lung, -15.4% (active); in the experiment on HOP-62 NSCLC it was -71.3% (active); in the experiment on NCI-H460 lung it was 7.45% (active); in the experiment with HOP-92 NSCLC, -43.5% (active). For the same compound, the growth with NCI-H522 lung was -64.7% (active); with A549/ATCC NSCLC, -45.8% (active); in the experiment with 786-0 renal it was -70.3% (active); in the experiment on COLO 205 colon, -57% (active); in the experiment with DU-145 prostate, -30.1% (active); with K-562 leukemia, 7.78% (active). The growth was -85.4% (active) in the experiment with MALME-3M melanoma; -59.3% (active) with MDA-MB-231 breast; -54.3% (active) in the experiment on RXF 393 renal; 1.44% (active) in the experiment with SF-268 CNS; -68.3% (active) with SF-295 CNS; -90.8% (active) in the experiment on SF-539 CNS. Further, the results for the growth in the experiment with UACC-257 melanoma and in the experiment on M14 melanoma were -76.5% (active) and -63.8% (active), respectively.
With `CCCCCCCCOc1cccc(S(=O)(=O)Nc2ccc(C)cc2C(=O)O)c1`, the growth in the experiment with NCI-H23 lung was 96.3%; with NCI-H226 lung, 98.4%; with NCI-H322M lung it was 94.5%; in the experiment with HOP-62 NSCLC, 99.8%; with NCI-H460 lung, 98.4%; in the experiment on HOP-92 NSCLC, 80.1%. Besides, the growth in the experiment on NCI-H522 lung is 86.5%; with A549/ATCC NSCLC, 84.2%; with 786-0 renal, 99.4%; in the experiment on COLO 205 colon, 112%; in the experiment on DU-145 prostate, 102%; in the experiment with K-562 leukemia, 83.8%. In addition, the growth in the experiment on MALME-3M melanoma was 96%; in the experiment on MDA-MB-231 breast, 105%; in the experiment with RXF 393 renal it was 107%; in the experiment on SF-268 CNS, 99.2%; in the experiment with SF-295 CNS, 90%; in the experiment on SF-539 CNS it was 97.6%. For the same compound, the growth in the experiment with UACC-257 melanoma is 96.7%; with M14 melanoma, 100%.
For `O=C(COc1ccc(NC(=O)Nc2ccc(Cl)cc2)cc1)N/N=C/c1ccccc1`, the growth with NCI-H23 lung was -94.5% (active); in the experiment on NCI-H226 lung, -89.2% (active); with NCI-H322M lung, -40.4% (active); in the experiment on HOP-62 NSCLC, -84.6% (active); with NCI-H460 lung it was -79.3% (active); in the experiment with HOP-92 NSCLC, -77.9% (active). The growth is -83.5% (active) with NCI-H522 lung; -78.3% (active) in the experiment on A549/ATCC NSCLC; -82% (active) with 786-0 renal; -66.5% (active) in the experiment on COLO 205 colon; -23.9% (active) in the experiment with DU-145 prostate; -15.2% (active) in the experiment on K-562 leukemia. Also, the growth in the experiment on MALME-3M melanoma was -90.8% (active); in the experiment with MDA-MB-231 breast, -87.9% (active); with RXF 393 renal, -85.2% (active); in the experiment on SF-268 CNS, -55.2% (active); with SF-295 CNS, -96.6% (active); in the experiment with SF-539 CNS it was -95.3% (active). In addition, the growth in the experiment with UACC-257 melanoma is -36.6% (active); in the experiment with M14 melanoma, -66.1% (active).
